Spn MK inh = inhibitors of Streptococcus pneumoniae mevalonate kinase; purified MK, PK/LDH-coupled NADH absorbance 340 nm; inhibition, % at 10 µM; hit rate 0.48% among 65,000; AID 555;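 active = ranked among the strongest by inhibition in the single 10 µM screen, a fixed top-ranked set picked for dose follow-up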
NADH enzymes = inhibitors of enzymes used to reach an NAD/NADH endpoint | coupled PK/LDH NADH assays, four targets | IC50, µM (series often up to 10 µM) | AID 774 | hit rate 0.02% among 65,000;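 active = single-dose screening hits from any of four coupled enzyme assays that gave an IC50 when retested across doses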;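 note: the DPM-DC format reads NADH fluorescence rather than 340 nm absorbance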
A340 absorber = compounds absorbing at 340 nm. AID 708. compound absorbance at 340 nm, fold over control. 65,000 tested, under 10 active. fold change at 10 µM;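 active = at 10 µM dose, initial 340 nm absorbance at least 2 fold that of control wells; inactive = change under 2 fold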;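 note: initial absorbance extrapolated from kinetic A340 decline of NADH oxidation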
Autofluor 339 = intrinsic fluorescence of library compounds, ex339/em460 – biochemical, MLSMR library, data from DPM-DC assay, artefact control, profiling panel | AID 709 | compound autofluorescence, ex339/em460 nm, NADH buffer; hits give high values; 1 = no-compound wells, NADH background | hit rate 5.5% among 65,000 | fluorescence fold increase at 10 µM;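 active = at 10 µM, mean starting fluorescence two-fold or more over control wells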;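 note: signal is the first read of a kinetic run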
Spn PMK inh = inhibitors of Streptococcus pneumoniae phosphomevalonate kinase; purified PMK, PK/LDH-coupled NADH absorbance 340 nm; inhibition, % at 10 µM; hit rate 0.49% among 65,000;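 active = top-ranked compounds by inhibition in the single 10 µM screen, taking a fixed number of the strongest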
Spn DPM-DC inh = inhibitors of Streptococcus pneumoniae diphosphomevalonate decarboxylase. purified DPM-DC, PK/LDH coupled NADH fluorescence. calls only at 10 µM. hit rate 0.49% among 65,000. AID 556;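 active = the 320 compounds with the highest percent inhibition in the single-dose primary screen, excluding strongly autofluorescent ones, cut at about 32% in these data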;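 note: kinetic rate of NADH fluorescence loss reporting ADP formed by the decarboxylase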
Hits are given with their value; . = inactive; / = not tested or not shown; + = active, no number. Most compounds without a hit are left out; they make up all but 6.8% or so of the library.

SMILES | Spn MK inh | NADH enzymes | A340 absorber | Autofluor 339 | Spn PMK inh | Spn DPM-DC inh
Cn1c(CCNC(=O)c2ccco2)nc2cc(NS(=O)(=O)c3ccc(Cl)cc3)ccc21 | . | . | . | . | . | .
O=C1CSC(c2nn(-c3ccccc3)cc2-c2cc3ccccc3oc2=O)N1Cc1ccco1 (stereo not drawn) | . | . | . | 2.3 | . | /
COc1ccc(-c2cc(C(=O)OCC(=O)N3CCCC3)c3ccccc3n2)cc1 | . | . | . | 2.9 | . | .
O=C1NC(c2ccccn2)Nc2sc3c(c21)CCC3 (stereo not drawn) | . | . | . | . | . | .
COC(=O)c1c(C#N)c(N)nc2c1CCCC2 | . | . | . | 3.8 | . | /
O=C(O)c1cccn2c(=O)c3ccccc3nc12 | . | 54µM | . | . | . | +
COc1cc(/C=N/n2nnnc2N)ccc1O | . | . | . | . | . | .
Cc1ccc(S(=O)(=O)c2cc3c(=O)n4ccccc4nc3n(C)c2=N)cc1 | . | . | . | . | . | .
CC(C)Cn1c(CN2CCN(c3ccccc3F)CC2)nc2c1c(=O)[nH]c(=O)n2C | . | . | . | . | . | .
CC(C)n1c(-c2ccc(N(C)C)cc2)nc2ccccc21 | . | . | . | 3.8 | . | /
Cc1cccc2cc(C#N)c(SCC(=O)N3CCC(C)CC3)nc12 | . | . | . | . | . | .
Cc1noc(C)c1CSc1nnc(-c2ccncc2)n1-c1ccc(Cl)c(Cl)c1 | . | . | . | . | . | .
CC1=C(C#N)C(C)C2=C(CC(C)(C)CC2=O)N1 (stereo not drawn) | . | . | . | 2.1 | . | /
CC1(C)CC2CC(C)(CN2C(=O)c2cc(-c3ccccc3O)on2)C1 (stereo not drawn) | . | . | . | . | . | .
COC(=O)CSc1nc2sc3c(c2c(=O)n1C1CCCCC1)CCN(C)C3 | . | . | . | 2.49 | . | /
CCOC(=O)c1c(NC(=O)c2nn(CC)cc2Br)c(C#N)cn1-c1ccccc1 | . | . | . | . | . | .
COc1ccc2nc(NCCCNC(=O)c3cc(OC)c(OC)c(OC)c3)c(C#N)cc2c1 | . | . | . | 3.1 | . | /
COc1ccc2[nH]c(=O)c(C(c3nnnn3C3CCCCC3)N3CCN(C)CC3)cc2c1 (stereo not drawn) | . | . | . | 4.5 | . | /
Cc1cccc(S(=O)(=O)c2c(N)n(Cc3ccco3)c3nc4ccccc4nc23)c1 | . | . | . | 3.9 | . | /
CN(C(=O)c1cccs1)c1ccccc1C(=O)O | . | . | . | 2.2 | . | /
Cc1cccc(C)c1-n1nnnc1S(=O)(=O)Cc1ccccc1Cl | . | . | . | . | . | .
CCOC(=O)N1CCN(c2cc(C)nc3nc(C)nn23)CC1 | . | . | . | 2.1 | . | /
Nc1ccc2[nH]ncc2c1 | . | . | . | 2.3 | . | /
Cc1ccccc1-n1c(=O)cc(NCc2ccc3c(c2)OCO3)[nH]c1=O | . | . | . | . | . | .
O=C(CSc1nnc(-c2ccncc2)n1-c1ccc(Cl)cc1)N1CCOCC1 | . | . | . | . | . | .
SMILES | Spn MK inh | NADH enzymes | A340 absorber | Autofluor 339 | Spn PMK inh | Spn DPM-DC inh
COc1cc(-c2nnc(-c3ccc(S(=O)(=O)c4ccccc4)cc3)o2)cc(OC)c1OC | . | . | . | 3.74 | . | /
Brc1c(CSc2nncn2-c2ccccc2)nc2ncccn12 | . | . | . | 4 | . | /
Cc1cc(N/C=C2\CCCCC2=O)no1 | . | . | . | . | . | .
Cc1nc2c(c(=O)n1CCC(C)C)c1nc3ccccc3nc1n2Cc1ccc2c(c1)OCO2 | . | . | . | . | . | .
CCOc1ccccc1N1CCN(Cc2cccc(OC)c2OC)CC1 | 49 | . | . | . | . | .
COc1ccccc1NS(=O)(=O)c1cccc2cccnc12 | 51 | . | . | . | . | .
CCn1c(=O)c(C)nn2c3ccccc3nc12 | . | . | . | . | . | .
CCC(C)(C)n1nnnc1C(C(C)C)N1CCSCC1 (stereo not drawn) | . | . | . | . | . | .
CN(C)S(=O)(=O)Nc1ccc(NS(=O)(=O)N(C)C)c(S(=O)(=O)c2ccccc2)c1 | . | . | . | . | . | .
N#CC1=C(N)N2C(=C(C#N)C13CCCCC3)SC1CCCCC12O (stereo not drawn) | . | . | . | . | . | .
O=C1CC(C(=O)Nc2ccccc2C(=O)O)C(c2ccccc2)O1 (stereo not drawn) | . | . | . | . | . | .
CSCCC(NC(C)=O)C(=O)Oc1ccc2c3c(c(=O)oc2c1)CCCC3 (stereo not drawn) | . | . | . | 2.1 | . | /
CCOC(=O)C1CCCN(c2ncnc3c2[nH]c2cccc(OC)c23)C1 (stereo not drawn) | . | . | . | 3.7 | . | /
CCN(CC)c1ccc(/C=N/n2c(=S)[nH]nc(C)c2=O)cc1 | . | 39µM | . | . | . | +
CN(C)c1ccc(-n2cc3c(=O)n(C)c(=O)n(C)c3c2)cc1 | . | . | . | . | . | .
CCCCNC(=O)CCC(=O)Nc1ccc2nc(N3CCOCC3)cc(C)c2c1 | . | . | . | 4.7 | . | /
COc1cccc(-c2cc(C(=O)Nc3cc(C)n(Cc4ccc(Cl)cc4)n3)no2)c1 | . | . | . | . | . | .
COc1ccc(C2(O)CCN(CCCCOc3ccccc3)CC2)cc1 | . | . | . | . | . | .
CC(OC(=O)c1cc2sccc2n1C)C(=O)NCc1ccco1 (stereo not drawn) | . | . | . | . | . | .
CCOC(=O)N1CCC(NC(=O)c2cnc3n(c2=O)CCS3)CC1 | . | . | . | . | . | .
CCOC(=O)C1CCCN(CC(=O)Nc2c(C(=O)OC)[nH]c3ccc(C)cc23)C1 (stereo not drawn) | . | . | . | 2.6 | . | .
Cc1ccc(OCCSc2nnc(-c3ccncc3)n2C)cc1 | . | . | . | . | . | .
CC(=O)N1CCc2cc3nc(C)cc(C)c3cc21 | . | . | . | 4.1 | . | /
CCOc1ccccc1CN1CCN(S(=O)(=O)CC)CC1 | 58 | . | . | . | . | .
Cc1ccc2nc(NC(=O)c3ccc(Cn4cc(Cl)cn4)o3)sc2c1 | . | . | . | 2.2 | . | .
SMILES | Spn MK inh | NADH enzymes | A340 absorber | Autofluor 339 | Spn PMK inh | Spn DPM-DC inh
CCC(=O)c1cn(CC(=O)NCc2cccnc2)c2ccccc12 | . | . | . | . | . | .
Cc1c(Cc2ccccc2)c(=O)oc2c(CN(C)C)c(O)c(Cl)cc12 | . | . | . | 3.8 | . | /
Cc1cc(N)n(-c2nc(-c3cccnc3)nc3ccccc23)n1 | . | . | . | . | . | .
O=C(CSc1cccc2cccnc12)NCc1ccco1 | . | . | . | 4.9 | . | /
CCOC(=O)c1[nH]c2cc(OC)c(OC)cc2c1NC(=O)C(C)N1CCN(Cc2ccccc2)CC1 (stereo not drawn) | . | . | . | 2.5 | . | /
CCOC(=O)c1cn2c3c(c(F)c(F)c(F)c3c1=O)SC(N1CCCC1)=N2 | . | . | . | 2.7 | . | .

Screening data as filed in PubChem.
